Source: the supplement of paper PMC10849652
Of roughly 7,900 targets only a part is listed; those with a hit were picked by preference. About 0.6% of all pairs of compound and target were hits. A number with no mark means an inactive call.

What was measured:
Experiment in all cases: log2 fold change, soluble protein after heating vs DMSO (PISA); higher = thermal stabilisation; K562 cells, 10 uM, 30 min; active = over 0.2 and 3.5 SD of the protein, either way, in both replicates (recomputed)
erlotinib = compound: C#Cc1cccc(Nc2ncnc3cc(OCCOC)c(OCCOC)cc23)c1 [erlotinib]
Procedure, shortened: (§1)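 Quantification of soluble protein used TMTpro 16plex LC-MS/MS, with channel sums equalised. Samples were the supernatant after 21,000xg for 90 min of pooled aliquots from K562 cells (2×10^6 cells/mL) treated with 10 μM compound for 30 min, heated for 3 min over 48°C-58°C, and extracted in PBS with 0.5% NP-40 at 4°C. Values, from duplicates, describe thermal stability against control samples on a log2 fold-change scale.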

[1] = compound: C/C(=N\NC(=O)C1=CC(=CC=C1)S(=O)(=O)N2CCOCC2)/C3=C(C=CC(=C3)Cl)O
Procedure, shortened: as §1

[2] = compound: C1=CC(=C(C=C1Cl)C2=NC3=NC=CN=C3C(=N2)NC4=CC=NC=C4)F
Procedure, shortened: as §1

[3] = compound: C1=CC(=CC=C1C2=NC3=C(N2)C=C(C=C3)C(=O)N)OC4=CC=C(C=C4)Cl
Procedure, shortened: as §1

[4] = compound: C1=CC2=C(C=CC(=C2)/C=C\3/C(=O)NC(=NCC4=CC=CS4)S3)N=C1
Procedure, shortened: as §1

[5] = compound: C1=CC2=NC=CN=C2C=C1/C=C/3\C(=O)NC(=O)S3
Procedure, shortened: as §1

[6] = compound: C1=CC=C(C=C1)C2=NC(=C(N2)C3=CC=NC=C3)C4=CC(=C(C=C4)Cl)O
Procedure, shortened: as §1

[7] = compound: C1=CC=C2C(=C1)C3=NNC4=CC=CC(=C43)C2=O
Procedure, shortened: as §1

[8] = compound: C1CCN(C1)C(=O)NC2=CC=CC(=C2)NC3=NC=C(C(=N3)NCCC4=CN=CN4)Br
Procedure, shortened: as §1

[9] = compound: C1CN(CCC1(CC2=CC=C(C=C2)Cl)N)C3=NC=NC4=C3C=CN4
Procedure, shortened: as §1

UniProt Q9Y6K0, sequence (Q9Y6K0 whole entry, looked up): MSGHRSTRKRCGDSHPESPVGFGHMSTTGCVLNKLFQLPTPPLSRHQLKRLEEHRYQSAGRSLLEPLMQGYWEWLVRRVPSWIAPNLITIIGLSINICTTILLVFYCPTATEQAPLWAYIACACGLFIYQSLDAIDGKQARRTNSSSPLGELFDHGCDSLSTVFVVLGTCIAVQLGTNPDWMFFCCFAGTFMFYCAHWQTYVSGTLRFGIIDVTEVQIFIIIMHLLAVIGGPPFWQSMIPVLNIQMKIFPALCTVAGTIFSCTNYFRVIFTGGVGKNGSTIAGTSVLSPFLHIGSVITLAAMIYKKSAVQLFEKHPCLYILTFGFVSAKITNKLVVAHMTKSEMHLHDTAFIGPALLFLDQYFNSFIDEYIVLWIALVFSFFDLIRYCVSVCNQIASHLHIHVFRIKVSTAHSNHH
UniProt O15182, sequence (O15182 whole entry, looked up): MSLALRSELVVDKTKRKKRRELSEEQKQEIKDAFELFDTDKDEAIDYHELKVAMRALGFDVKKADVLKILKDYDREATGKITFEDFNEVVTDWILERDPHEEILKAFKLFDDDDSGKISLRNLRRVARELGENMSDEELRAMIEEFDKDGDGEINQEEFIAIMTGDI
UniProt Q13137, sequence (Q13137 whole entry, looked up): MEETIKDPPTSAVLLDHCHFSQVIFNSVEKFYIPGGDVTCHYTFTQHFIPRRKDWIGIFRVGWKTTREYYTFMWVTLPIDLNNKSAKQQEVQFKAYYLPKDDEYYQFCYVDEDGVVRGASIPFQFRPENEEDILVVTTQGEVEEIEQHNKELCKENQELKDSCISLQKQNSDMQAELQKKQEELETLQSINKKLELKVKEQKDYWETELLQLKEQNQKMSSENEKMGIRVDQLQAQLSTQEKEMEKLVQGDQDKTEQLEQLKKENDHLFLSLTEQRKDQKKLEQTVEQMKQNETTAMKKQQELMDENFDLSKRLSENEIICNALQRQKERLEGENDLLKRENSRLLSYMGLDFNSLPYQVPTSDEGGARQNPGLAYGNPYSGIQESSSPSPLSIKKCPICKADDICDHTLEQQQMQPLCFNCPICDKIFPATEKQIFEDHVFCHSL
UniProt O76031, sequence (O76031 whole entry, looked up): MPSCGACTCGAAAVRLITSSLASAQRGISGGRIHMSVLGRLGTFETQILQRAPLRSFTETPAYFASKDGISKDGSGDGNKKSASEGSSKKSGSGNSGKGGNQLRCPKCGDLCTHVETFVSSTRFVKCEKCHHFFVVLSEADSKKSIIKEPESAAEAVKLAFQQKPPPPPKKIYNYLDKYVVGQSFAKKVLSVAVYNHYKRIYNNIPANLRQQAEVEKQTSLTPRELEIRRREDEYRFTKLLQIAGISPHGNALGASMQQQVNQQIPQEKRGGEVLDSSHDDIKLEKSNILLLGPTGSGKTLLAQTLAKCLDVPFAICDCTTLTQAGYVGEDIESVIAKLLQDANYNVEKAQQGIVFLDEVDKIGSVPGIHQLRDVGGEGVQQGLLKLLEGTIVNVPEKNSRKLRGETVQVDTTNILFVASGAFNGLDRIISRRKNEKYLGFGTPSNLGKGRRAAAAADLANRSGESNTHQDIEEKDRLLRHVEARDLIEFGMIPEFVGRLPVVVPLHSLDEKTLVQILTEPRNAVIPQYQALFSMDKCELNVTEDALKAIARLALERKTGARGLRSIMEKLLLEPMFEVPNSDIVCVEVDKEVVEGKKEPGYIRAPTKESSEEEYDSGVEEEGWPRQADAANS
UniProt A8MTT3, sequence (A8MTT3 whole entry, looked up): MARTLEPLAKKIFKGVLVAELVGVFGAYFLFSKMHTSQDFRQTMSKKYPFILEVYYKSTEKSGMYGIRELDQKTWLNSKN
UniProt O00748, sequence (O00748 whole entry, looked up): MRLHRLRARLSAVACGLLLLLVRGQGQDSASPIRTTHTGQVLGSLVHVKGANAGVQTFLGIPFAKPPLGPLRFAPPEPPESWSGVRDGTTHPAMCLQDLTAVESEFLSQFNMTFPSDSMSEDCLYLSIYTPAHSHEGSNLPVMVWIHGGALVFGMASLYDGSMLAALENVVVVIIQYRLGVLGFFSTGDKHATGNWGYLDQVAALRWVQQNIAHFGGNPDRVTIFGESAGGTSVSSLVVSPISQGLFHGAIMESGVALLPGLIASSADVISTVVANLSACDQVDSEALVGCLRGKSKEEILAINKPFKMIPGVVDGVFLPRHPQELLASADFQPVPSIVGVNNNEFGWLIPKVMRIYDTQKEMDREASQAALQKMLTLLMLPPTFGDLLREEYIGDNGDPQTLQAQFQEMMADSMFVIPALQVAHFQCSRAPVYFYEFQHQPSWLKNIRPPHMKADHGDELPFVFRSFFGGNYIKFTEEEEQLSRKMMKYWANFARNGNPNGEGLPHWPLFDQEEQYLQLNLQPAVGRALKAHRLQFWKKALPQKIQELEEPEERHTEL
UniProt P09497, sequence (P09497 whole entry, looked up): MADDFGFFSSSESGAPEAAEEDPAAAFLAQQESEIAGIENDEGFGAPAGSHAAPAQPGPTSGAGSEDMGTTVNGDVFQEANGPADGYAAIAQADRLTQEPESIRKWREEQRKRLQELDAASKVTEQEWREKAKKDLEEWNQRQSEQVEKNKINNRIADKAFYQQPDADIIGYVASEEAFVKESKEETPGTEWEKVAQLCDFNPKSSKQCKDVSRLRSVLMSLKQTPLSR
UniProt P05937, sequence (P05937 whole entry, looked up): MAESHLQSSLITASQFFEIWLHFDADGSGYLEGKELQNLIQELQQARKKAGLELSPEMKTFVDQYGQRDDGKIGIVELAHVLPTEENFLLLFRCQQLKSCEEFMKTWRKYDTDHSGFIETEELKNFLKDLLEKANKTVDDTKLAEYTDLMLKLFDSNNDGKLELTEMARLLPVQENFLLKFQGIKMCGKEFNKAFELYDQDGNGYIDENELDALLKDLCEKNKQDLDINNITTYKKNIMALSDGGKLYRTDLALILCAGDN
UniProt Q96RR4, sequence (Q96RR4 whole entry, looked up): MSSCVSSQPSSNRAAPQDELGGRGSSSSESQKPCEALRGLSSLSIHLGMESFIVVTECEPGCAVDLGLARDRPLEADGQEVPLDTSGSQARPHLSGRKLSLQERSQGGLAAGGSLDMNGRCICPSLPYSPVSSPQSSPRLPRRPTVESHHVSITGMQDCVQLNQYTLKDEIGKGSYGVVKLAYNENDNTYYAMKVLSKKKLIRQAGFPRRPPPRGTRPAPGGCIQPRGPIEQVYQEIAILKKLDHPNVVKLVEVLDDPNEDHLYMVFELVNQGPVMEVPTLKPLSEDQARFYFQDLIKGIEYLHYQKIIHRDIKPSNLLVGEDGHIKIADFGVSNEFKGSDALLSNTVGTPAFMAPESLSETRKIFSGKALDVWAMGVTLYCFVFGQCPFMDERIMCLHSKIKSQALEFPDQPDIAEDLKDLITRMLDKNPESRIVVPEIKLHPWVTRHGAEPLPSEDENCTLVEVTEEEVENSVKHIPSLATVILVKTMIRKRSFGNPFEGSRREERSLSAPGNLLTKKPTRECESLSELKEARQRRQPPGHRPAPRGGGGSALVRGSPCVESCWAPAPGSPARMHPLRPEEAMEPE
UniProt O14757, sequence (O14757 whole entry, looked up): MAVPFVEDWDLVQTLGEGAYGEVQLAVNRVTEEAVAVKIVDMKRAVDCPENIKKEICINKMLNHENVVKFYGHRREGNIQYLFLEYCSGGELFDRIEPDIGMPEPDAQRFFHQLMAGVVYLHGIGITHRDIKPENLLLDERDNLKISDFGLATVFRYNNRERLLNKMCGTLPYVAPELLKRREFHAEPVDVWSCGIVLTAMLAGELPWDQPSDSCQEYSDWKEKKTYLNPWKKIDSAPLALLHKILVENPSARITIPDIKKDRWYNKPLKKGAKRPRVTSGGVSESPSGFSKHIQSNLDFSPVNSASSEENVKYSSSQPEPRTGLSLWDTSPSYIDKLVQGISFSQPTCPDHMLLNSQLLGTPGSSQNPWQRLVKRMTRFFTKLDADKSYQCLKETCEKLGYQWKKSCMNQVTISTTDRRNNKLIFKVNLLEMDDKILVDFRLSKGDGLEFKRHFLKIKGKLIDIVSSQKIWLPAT
UniProt Q9Y3X0, sequence (Q9Y3X0 whole entry, looked up): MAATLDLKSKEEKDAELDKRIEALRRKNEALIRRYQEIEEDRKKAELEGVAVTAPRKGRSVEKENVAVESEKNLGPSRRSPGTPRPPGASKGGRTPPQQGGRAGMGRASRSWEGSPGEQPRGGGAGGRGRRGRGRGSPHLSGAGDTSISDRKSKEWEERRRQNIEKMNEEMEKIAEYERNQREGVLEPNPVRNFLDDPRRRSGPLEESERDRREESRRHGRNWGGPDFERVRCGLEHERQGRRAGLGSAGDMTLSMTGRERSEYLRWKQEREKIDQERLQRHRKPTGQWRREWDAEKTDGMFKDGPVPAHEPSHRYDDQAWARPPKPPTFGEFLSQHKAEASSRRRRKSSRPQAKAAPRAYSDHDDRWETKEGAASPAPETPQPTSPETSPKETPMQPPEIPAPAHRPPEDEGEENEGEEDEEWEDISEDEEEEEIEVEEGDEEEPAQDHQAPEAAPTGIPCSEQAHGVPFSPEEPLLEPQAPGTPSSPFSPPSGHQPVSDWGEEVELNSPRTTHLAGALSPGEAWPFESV
UniProt Q5T6V5, sequence (Q5T6V5 whole entry, looked up): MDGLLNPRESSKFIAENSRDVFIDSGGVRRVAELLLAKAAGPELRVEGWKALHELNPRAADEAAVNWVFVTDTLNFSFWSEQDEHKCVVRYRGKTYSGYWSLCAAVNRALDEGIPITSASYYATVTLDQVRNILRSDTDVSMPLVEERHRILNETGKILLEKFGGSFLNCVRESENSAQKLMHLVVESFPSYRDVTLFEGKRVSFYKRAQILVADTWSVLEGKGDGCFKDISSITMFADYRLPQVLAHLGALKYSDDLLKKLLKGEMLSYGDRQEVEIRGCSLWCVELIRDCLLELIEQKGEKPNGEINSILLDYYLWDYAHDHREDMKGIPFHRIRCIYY
UniProt Q8WUX2, sequence (Q8WUX2 whole entry, looked up): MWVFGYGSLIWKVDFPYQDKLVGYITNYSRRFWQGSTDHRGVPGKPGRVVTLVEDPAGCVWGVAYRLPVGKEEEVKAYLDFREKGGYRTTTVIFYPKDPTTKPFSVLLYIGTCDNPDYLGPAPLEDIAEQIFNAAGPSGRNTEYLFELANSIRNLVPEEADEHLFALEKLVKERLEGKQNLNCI

| Target | log2 fold change (erlotinib) | log2 fold change [1] | log2 fold change [2] | log2 fold change [3] | log2 fold change [4] | log2 fold change [5] | log2 fold change [6] | log2 fold change [7] | log2 fold change [8] | log2 fold change [9] |
| --- | --- | --- | --- | --- | --- | --- | --- | --- | --- | --- |
| CNN2 (UniProt Q99439) | 0.047 | 0.124 | 0.109 | -0.039 | 0.013 | 0.032 | -0.012 | -0.011 | -0.017 | -0.042 |
| CHERP (UniProt Q8IWX8) | 0.083 | 0.065 | 0.014 | 0.053 | -0.03 | 0.09 | 0.026 | -0.036 | -0.084 | -0.113 |
| CASP3 (UniProt P42574) | -0.014 | -0.021 | 0.238 | 0.006 | -0.005 | -0.001 | 0.086 | 0.015 | -0.028 | 0.093 |
| CELF2 isoform 3 (UniProt O95319) | -0.042 | -0.044 | 0 | 0.045 | 0.004 | 0.047 | 0.021 | 0.064 | -0.022 | 0.086 |
| CHAC2 (UniProt Q8WUX2) | 0.025 | -0.011 | 0.001 | -0.012 | -0.003 | -0.033 | -0.018 | 0.001 | -0.025 | 0.093 |
| CEPT1 (UniProt Q9Y6K0) | 0.099 | 0.034 | 0.016 | 0.107 | 0.037 | 0.047 | 0.011 | 0.071 | 0.007 | -0.074 |
| CCDC9 (UniProt Q9Y3X0) | 0.017 | -0.116 | -0.036 | 0.047 | -0.045 | 0.034 | 0.027 | -0.02 | 0.062 | 0.034 |
| C9orf64 (UniProt Q5T6V5) | 0.046 | 0.142 | 0.009 | 0.065 | 0.117 | 0.017 | 0.054 | -0.037 | -0.001 | -0.039 |
| CLPX (UniProt O76031) | -0.062 | 0.056 | 0.01 | 0.004 | -0.009 | 0.036 | -0.008 | -0.034 | -0.03 | -0.003 |
| CLSPN (UniProt Q9HAW4) | -0.09 | -0.022 | -0.024 | 0.02 | -0.035 | 0.032 | -0.062 | -0.027 | -0.083 | 0.033 |
| CETN3 (UniProt O15182) | -0.098 | 0.009 | -0.065 | -0.022 | 0.027 | 0.077 | -0.12 | -0.055 | 0.041 | -0.125 |
| CALB1 (UniProt P05937) | -0.011 | -0.001 | 0.067 | 0.032 | -0.033 | 0.055 | -0.01 | 0.027 | 0.019 | -0.026 |
| CLCN3 isoform 2 (UniProt P51790) | 0.008 | 0.089 | 0.059 | 0.044 | 0.024 | -0.002 | 0.025 | -0.017 | -0.012 | 0.033 |
| COQ7 (UniProt Q99807) | 0.082 | -0.014 | 0.075 | 0.023 | -0.005 | 0.068 | -0.024 | -0.009 | 0.02 | 0.052 |
| CES2 isoform 4 (UniProt O00748) | -0.05 | -0.16 | -0.264 | -0.008 | -0.06 | -0.011 | 0.139 | 0.083 | 0.061 | -0.087 |
| CRYM-AS1 (UniProt A6NIL9) | 0.13 | -0.214 | 0.027 | 0.23 | 0.089 | -0.725 | 0.024 | 0.073 | -0.27 | 0.108 |
| COPS3 (UniProt Q9UNS2) | -0.019 | 0.035 | 0.091 | 0.016 | 0.055 | 0.01 | -0.009 | 0.007 | 0.014 | 0.014 |
| CCND3 (UniProt P30281) | -0.028 | -0.025 | -0.081 | 0.036 | 0.143 | 0.289 | 0.047 | -0.001 | 0.09 | -0.043 |
| CHAMP1 (UniProt Q96JM3) | 0.083 | 0.004 | 0.075 | 0.03 | 0.023 | 0.014 | -0.01 | -0.06 | 0.004 | 0.064 |
| CLTB (UniProt P09497) | 0.106 | -0.042 | 0.038 | -0.05 | -0.02 | 0.039 | 0.069 | 0.028 | 0.008 | 0.023 |
| CPT1A (UniProt P50416) | -0.008 | 0.042 | -0.111 | 0.008 | -0.028 | -0.096 | 0 | 0.081 | -0.055 | 0.076 |
| CIR1 (UniProt Q86X95) | -0.008 | -0.035 | -0.254 | 0.055 | -0.054 | -0.029 | -0.144 | -0.016 | -0.008 | 0.002 |
| CHST11 (UniProt Q9NPF2) | -0.061 | 0.082 | 0.046 | -0.054 | -0.118 | 0.007 | 0.161 | 0.057 | 0.002 | -0.067 |
| CIT isoform 4 (UniProt O14578) | -0.015 | 0.045 | -0.044 | 0 | -0.176 | 0.13 | -0.027 | -0.002 | -0.037 | 0.021 |
| CALCOCO2 isoform 4 (UniProt Q13137) | -0.081 | 0.018 | -0.08 | 0.059 | 0.022 | -0.043 | -0.003 | -0.057 | -0.016 | -0.052 |
| CHEK1 (UniProt O14757) | 0.03 | 0.047 | 0.029 | 0.012 | 0.246 | 0 | -0.026 | -0.099 | -0.303 (active) | -0.089 |
| CAMKK2 (UniProt Q96RR4) | -0.091 | -0.047 | -0.026 | -0.232 | -0.059 | -0.081 | -0.122 | -0.037 | -0.19 | 0.23 |
| CDC42SE1 (UniProt Q9NRR8) | 0.078 | 0.041 | -0.005 | 0.014 | 0.021 | 0 | -0.009 | -0.207 | 0.023 | -0.012 |
| CEBPZOS (UniProt A8MTT3) | -0.017 | 0.084 |  | 0.015 | 0.039 | 0.074 | 0.03 | 0.057 | 0.05 | -0.03 |
